This is a sample that favours compounds with a hit; in the whole collection about 19% have one here.
IL-1B inflam inh – inhibitors of inflammasome signaling (IL-1 beta secretion) | THP-1 LPS/ATP IL-1B secretion, AlphaLISA, 16 h; hits give low values | activity change, % at 57.5 µM | 360,000 compounds, 4.7% hits; in the data active means activity change below about -50%; inconclusive means mostly about -30% to -49%
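Secreted IL-1B measured by AlphaLISA bead assay after 16 h compound exposure of THP-1 cells; compounds (final up to 57.5 uM) added 1 h before LPS (250 ng/mL) and ATP (1.25 mM) stimulation; lower signal means less secretion.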
DT40 TDP1 CPT – growth inhibition of DT40 Tdp1-/-;hTDP1 cells with camptothecin (screen for TDP1 inhibitors). AID 686979. Potency, µM (doses to about 46.2 µM), without a hit: top-dose activity change, negative = growth inhibition, actives largely listed as inhibitors. 420,000 compounds, 12% hits. chicken DT40 Tdp1-/-;hTDP1 cells + 20 nM CPT, ATP luminescence, 48 h; further: potency means the concentration at half of the fitted maximal effect; nearly all actives have a fitted effect of over 55% in size
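Chicken DT40 Tdp1-/- cells complemented with human TDP1, 400 cells/well, exposed to compounds plus 20 nM camptothecin for at least 48 h at 37 C; viability read as ATP content by CellTiter-Glo luminescence.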
uPA surface inh – inhibitors of cell surface uPA generation | Potency, µM (titrated, usually from 38.3 µM), for inactives: top-dose activity change, negative = inhibition, usual class: inhibitors | 330,000 compounds, 0.31% hits | cell surface uPA generation assay, qHTS | AID 540303; active means well fitted inhibition curve with a large enough effect; inconclusive means small, poorly fitted or top-dose-only effect; inactive means no such curve, though single readings can be large or run the other way; tested in mouse RAW 264.7 cells; further: potency means the concentration at half of the fitted maximal effect; nearly all actives have a fitted effect of over 55% in size
HT1080-NT tox – kills 2HG-producing HT-1080-NT fibrosarcoma cells; HT-1080-NT fibrosarcoma viability, CellTiter-Glo ATP luminescence, 48 h; Potency, µM (top dose mostly 46.1 µM), without a hit: at the top dose activity, negative = less viability, actives largely listed as cytotoxic; 360,000 compounds, 1.6% hits;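 further: NT is the 2HG producing partner of a matched IDH1 knockdown line; potency means the concentration at half of the fitted maximal effect; 0% = DMSO-treated cells and -100% = media-only wells without cells; nearly all actives have a fitted effect of over 55% in size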
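Viability of the 2HG-overproducing fibrosarcoma line after 48 hours of compound exposure at 37 degrees C was determined by luminescence with CellTiter-Glo, and concentration-effect curves were then fitted and categorized.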
TDP1 cell noCPT – qHTS for Inhibitors of human tyrosyl-DNA phosphodiesterase 1 (TDP1): qHTS in cells in absence of CPT | DT40 Tdp1-/- hTDP1 cells, no CPT, ATP luminescence, 48 h | Potency, µM (series often up to 46.2 µM), inactives show at the highest dose activity change, negative = growth inhibition, actives largely listed as inhibitors | 420,000 compounds, 15% hits | AID 686978, 2013; further: potency means the concentration at half of the fitted maximal effect; nearly all actives have a fitted effect of over 55% in size
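Cells were dispensed at 400 per well, compounds added by pin tool, plates incubated ≥48 hr at 37 °C, then CellTiter-Glo added for 30 min at room temperature before luminescence reading. Line: DT40 Tdp1-/- complemented with hTDP1; camptothecin omitted.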
HT1080 IDH1KD tx – kills HT-1080 cells with IDH1 knockdown. HT-1080 IDH1 knockdown viability, ATP luminescence, 48 h. Potency, µM (highest dose often 46.1 µM), without a hit: top-dose activity, negative = toxicity, hits mostly cytotoxic. 360,000 compounds, 2% hits. AID 686971;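 further: potency means the concentration at half of the fitted maximal effect; 0% = DMSO wells and -100% = cell-free medium wells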
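HT-1080-IDH1KD cells (IDH1 knocked down), 750/well in RPMI with 5% FBS, treated with compound 48 h at 37 degrees C. Viability by CellTiter-Glo luminescence, normalised to DMSO and no-cell wells; concentration-response curves classed.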
Starred values were filed as active, the others as inactive; ? = inconclusive; nt = not tested or not shown; [ ] = dose if it differs, or a comment. Unless noted, the call rests on the fitted dose curve; in most records, active means well fitted curve in the direction sought with a large enough effect; inconclusive means small, poorly fitted or top-dose-only effect, or another doubt; inactive means no such curve, though single readings can be large; an effect the other way counts as inactive or inconclusive. Unless noted, on the % scale 0 is the no-effect control and ±100 the full control effect.

SMILES	IL-1B inflam inh	DT40 TDP1 CPT	uPA surface inh	HT1080-NT tox	TDP1 cell noCPT	HT1080 IDH1KD tx
CCOC(=O)[C@@H]1CCN(Cc2ccccc2)C[C@H]1c1ccccc1	-9	?	5%	-5%	23µM*	-16%
O=C(NCC1OCCc2ccccc21)c1ccc(NC(=O)c2ccc(Cl)cc2)cc1 (centres undefined)	-5	23µM*	-2%	21µM*	16µM*	?
COc1cccc(C2C3CN(C)CC=C3C(C#N)=C(N)C2(C#N)C#N)c1OC (centres undefined)	-19	-12%	-4%	1%	-16%	-4%
COc1ccccc1-c1csc(C(O)c2ccccc2)n1 (centres undefined)	-4	23µM*	nt	28%	?	10%
CCN(CC)C(=O)C1=C(C)N(Cc2ccc(F)cc2)C(=O)C(CC(=O)NCCCN(C)C)C1 (centres undefined)	0	0%	nt	3%	-2%	2%
O=C(CSc1ccc(-c2ccccn2)nn1)N1CCCC1	2	?	2%	-22%	?	1%
COCC(=O)N1CCC2(CCCN(C(c3ccccc3)c3ccccc3)C2)CC1	nt	8%	nt	nt	?	nt
CCCN(C(=O)COC(=O)c1[nH]c(C)c(C(=O)OC)c1C)c1c(N)n(Cc2ccccc2)c(=O)[nH]c1=O	6	?	8%	-12%	-8%	-14%
COc1ccc(CNC(=O)Cn2ccc3cc(S(=O)(=O)N4CCCCC4)ccc32)c(OC)c1	nt	23µM*	nt	nt	-81%	nt
O=C(Nc1c(F)c(F)c(F)c(F)c1F)c1ccc(Br)o1	-3	-22%	nt	-4%	?	0%
COC(=O)c1cccc(-c2ccc(/C=N/N3C(=O)C4C5C=CC(C6CC56)C4C3=O)o2)c1 (centres undefined)	0	-1%	1%	10%	-8%	-1%
COc1ccc(C2CC(c3ccc4ccccc4c3)=NN2C(=O)CN2C(=O)CCC2=O)cc1 (centres undefined)	?	26µM*	-6%	-1%	23µM*	-8%
COc1cccc(CNc2nc3ccccc3n2C(C)C)c1O	?	21µM*	-1%	-12%	?	-7%
COc1cccc(-c2csc(N3CCN(CC(=O)NNC(=O)c4ccc(Br)cc4)CC3)n2)c1	-24	?	-16%	?	16µM*	?
N#Cc1ccc2[nH]c(CO)c(-c3ccccc3)c2c1	0	?	-13%	-5%	?	-6%
COc1ccc2sc(N(CCCN(C)C)C(=O)c3ccc(S(=O)(=O)N4CCc5ccccc5C4)cc3)nc2c1	-118*	4.1µM*	-13%	?	4.6µM*	?
COc1ccc(-c2cc(OC(=O)c3cccc(Cl)c3)c3c(C)oc(C)c3c(=O)c2)cc1	nt	26µM*	nt	nt	?	nt
Cc1cc(C)n(CCCNC(=O)c2ccc(C)c(S(=O)(=O)N3CCOCC3)c2)n1	6	0%	9%	10%	-6%	6%
COc1ccc(/C=C\C(=O)c2c(O)ccc3c(C)cc(=O)oc23)cc1OC	-70*	16µM*	?	?	23µM*	?
O=S(=O)(c1ccc(Cl)c(S(=O)(=O)N2CCCC2)c1)N1CCCC1	24	1%	2%	2%	0%	-7%
CC1(Cc2ccccc2F)C(=O)Nc2c(Cl)ccc(Cl)c21 (centres undefined)	30	?	nt	?	?	-10%
Cc1ccccc1COC[C@H](CC(C)C)N1CCN(C(=O)c2cccc(C(F)(F)F)c2)CCC1=O	-16	16µM*	1%	-1%	13µM*	0%
CCC(=O)N1CCc2cc(Br)c(S(=O)(=O)CCC(=O)NCCc3ccccc3)cc21	-8	-10%	3%	10%	-13%	11%
COCCN(C(=O)COC(=O)/C=C/c1ccc2ccccc2n1)c1c(N)n(Cc2ccccc2)c(=O)[nH]c1=O	0	?	-7%	-28%	?	?
CC(C)OCCCN1C(=O)c2ccccc2C1C(=O)NC1CCCCC1 (centres undefined)	0	-15%	nt	-1%[9.24 µM]	-11%	3%
SMILES	IL-1B inflam inh	DT40 TDP1 CPT	uPA surface inh	HT1080-NT tox	TDP1 cell noCPT	HT1080 IDH1KD tx
Clc1ccc(-n2cccc2CN2CCc3nnc(Cc4ccccc4)n3CC2)nc1	nt	4%	nt	nt	-14%	nt
COc1cc(F)ccc1-c1csc(C(O)c2ccc(F)c(F)c2)n1 (centres undefined)	-5	?	nt	?	13µM*	?
COc1ccc(COCC(O)CN(Cc2ccco2)Cc2ccccc2O)cc1 (centres undefined)	5	?	-1%	-4%	?	0%
CCOC(=O)[C@]12CCC=C1N(Cc1ccc(Cl)cc1Cl)C(=O)[C@H](CC(=O)N1CCOCC1)C2	-7	?	nt	10%	21µM*	8%
CC1(C)S[C@H]2[C@@H](NC(=O)C(N)c3ccccc3)C(=O)N2[C@H]1C(=O)O (some centres undefined)	nt	0%	nt	nt	3%	nt
CC(C)(C)N1C(=O)c2ccccc2NC(=O)C1C(=O)NCc1ccco1 (centres undefined)	42	1%	nt	29%	3%	13%
COc1ccc(Nc2c3c(nc4ccccc24)CCC3)cc1	nt	?	1%	23µM*	21µM*	?
CCOc1ccc(NC(=O)CN(C)C(=O)CCCc2nc3ccccc3c(=O)[nH]2)cc1OCC	11	-10%	1%	3%	-2%	3%
CCOC(=O)[C@]12CCCC=C1N(Cc1ccc(Cl)cc1Cl)C(=O)[C@H](CC(=O)N1CCN(C(=O)c3ccco3)CC1)C2	-14	?	nt	-24%	16µM*	?
Cc1cc(C(=O)N2C(C)CCCC2C)no1 (centres undefined)	29	4%	-5%	16%	4%	26%
COc1ccccc1C(C(=O)c1ccccc1)c1ccc2ccccc2c1 (centres undefined)	-71*	?	nt	-4%	16µM*	-15%
COC(=O)[C@@H](Cc1ccccc1)NC(=O)Cn1cnc2c(SC)nc(N)nc21	0	-5%	12%	13%	-12%	9%
CCN(Cc1ccccc1)C(=O)c1cc(S(=O)(=O)N2CCOCC2)ccc1N1CCCC1	-9	?	1%	0%	16µM*	0%
CC1CCN(CC(=O)n2c3c(c4ccccc42)CCCC3)CC1	-14	?	4%	?	?	?
C#CCN(Cc1nc(N2CCOCC2)c2ccc(Cl)cc2n1)Cc1ccco1	nt	26%[9.04 µM]	nt	nt	?	nt
O=C(CSC1=Nc2ccccc2C2=NC(CC(=O)NC3CCCCC3)C(=O)N12)Nc1ccc(F)cc1 (centres undefined)	nt	?	nt	nt	-94%	nt
COc1cccc(N2CCN(c3nc4ccc(C(=O)c5ccccc5)cc4n4c(C)nnc34)CC2)c1	nt	?	nt	nt	16µM*	nt
Cc1ccc(Sc2ccc(CN3CCCCC3)cc2[N+](=O)[O-])cc1	0	18µM*	-10%	-3%	?	-4%

Bioassay records: PubChem BioAssay, National Center for Advancing Translational Sciences (NCATS)
